PubChem BioAssay (NCI)
Compounds without any hit were thinned out: in the full panel of roughly 83,000, 20% have a hit.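 Note: values are percent growth. 100 is the growth of untreated cells, values between 100 and 0 indicate rising inhibition; between -100 and 0 indicates cell death.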 Active and inactive are the calls of the source. Rule for the calls: active = growth percent below 10; inactive = the rest.

Assays:
Assay in all cases: NCI-60 one-dose screen, 48 h (100 = growth as untreated, 0 = no growth, -100 = all killed)
Settings in all cases: 10 µM unless noted
NCI-H23 lung = tested on: NCI-H23 lung
NCI-H226 lung = tested on: NCI-H226 lung
NCI-H322M lung = tested on: NCI-H322M lung
HOP-62 NSCLC = tested on: HOP-62 NSCLC
NCI-H460 lung = tested on: NCI-H460 lung
HOP-92 NSCLC = tested on: HOP-92 NSCLC
NCI-H522 lung = tested on: NCI-H522 lung
A549/ATCC NSCLC = tested on: A549/ATCC NSCLC
786-0 renal = tested on: 786-0 renal
DU-145 prostate = tested on: DU-145 prostate
K-562 leukemia = tested on: K-562 leukemia
MALME-3M melanoma = tested on: MALME-3M melanoma
MDA-MB-231 breast = tested on: MDA-MB-231 breast
RXF 393 renal = tested on: RXF 393 renal
SF-268 CNS = tested on: SF-268 CNS
SF-295 CNS = tested on: SF-295 CNS
SF-539 CNS = tested on: SF-539 CNS
UACC-257 melanoma = tested on: UACC-257 melanoma
M14 melanoma = tested on: M14 melanoma
COLO 205 colon = tested on: COLO 205 colon

Measured: growth

C=C(CNCCc1ccc(O)cc1)[C@@H]1CC[C@]2(COC3CCCCO3)CC[C@]3(C)[C@H](CC[C@@H]4[C@@]5(C)CCC(N)C(C)(C)[C@@H]5CC[C@]43C)[C@@H]12 (some centres undefined)
active: NCI-H23 lung -89.1% | NCI-H226 lung -59.1% | NCI-H322M lung -95.1% | HOP-62 NSCLC -91.4% | NCI-H460 lung -84.2% | HOP-92 NSCLC -73.9% | NCI-H522 lung -84.3% | A549/ATCC NSCLC -86.2% | 786-0 renal -79.4% | DU-145 prostate -88.9% | K-562 leukemia -73% | MALME-3M melanoma -83.9% | MDA-MB-231 breast -92.2% | RXF 393 renal -83.9% | SF-268 CNS -71.6% | SF-295 CNS -88% | SF-539 CNS -94.9% | UACC-257 melanoma -80.7% | M14 melanoma -88.6%

Nc1c(-c2nc3ccc(Br)cc3c(=O)[nH]2)nnn1-c1ccccc1
inactive: NCI-H23 lung 82.6% | NCI-H226 lung 107% | NCI-H322M lung 71.5% | HOP-62 NSCLC 87% | NCI-H460 lung 43.5% | HOP-92 NSCLC 94.7% | NCI-H522 lung 73.9% | A549/ATCC NSCLC 74.8% | 786-0 renal 87.6% | COLO 205 colon 102% | DU-145 prostate 62.3% | MALME-3M melanoma 86.8% | MDA-MB-231 breast 82.2% | RXF 393 renal 103% | SF-268 CNS 60% | SF-295 CNS 68% | SF-539 CNS 90.9% | UACC-257 melanoma 95.9%

Cc1c2c(cn1Cc1ccccc1)CCc1cn(C)nc1-2
inactive: NCI-H23 lung 63.7% | NCI-H226 lung 95.3% | NCI-H322M lung 107% | HOP-62 NSCLC 92.1% | NCI-H460 lung 93.3% | HOP-92 NSCLC 40% | NCI-H522 lung 78.3% | A549/ATCC NSCLC 89.8% | 786-0 renal 81.8% | DU-145 prostate 111% | K-562 leukemia 58.1% | MALME-3M melanoma 101% | MDA-MB-231 breast 89.5% | RXF 393 renal 83.9% | SF-268 CNS 102% | SF-295 CNS 57.7% | SF-539 CNS 83.1% | UACC-257 melanoma 79.3%

CCOC(=O)c1nnn(-c2ccccc2)c1C1=CN(C)CCC1
inactive: NCI-H23 lung 92.8% | NCI-H226 lung 102% | NCI-H322M lung 95.8% | HOP-62 NSCLC 99.6% | NCI-H460 lung 104% | HOP-92 NSCLC 108% | NCI-H522 lung 86.7% | A549/ATCC NSCLC 99.6% | 786-0 renal 97.3% | COLO 205 colon 113% | DU-145 prostate 103% | MALME-3M melanoma 104% | MDA-MB-231 breast 112% | RXF 393 renal 120% | SF-268 CNS 92.4% | SF-295 CNS 98.2% | SF-539 CNS 95.2% | UACC-257 melanoma 99.4%

COC(=O)c1ccc(CSc2nnc(-c3ccncc3)o2)cc1
inactive: NCI-H23 lung 105% | NCI-H226 lung 102% | NCI-H322M lung 93.4% | HOP-62 NSCLC 92.4% | NCI-H460 lung 108% | HOP-92 NSCLC 108% | NCI-H522 lung 86.3% | A549/ATCC NSCLC 99.9% | 786-0 renal 100% | DU-145 prostate 114% | K-562 leukemia 93.9% | MALME-3M melanoma 103% | MDA-MB-231 breast 106% | RXF 393 renal 122% | SF-268 CNS 101% | SF-295 CNS 109% | SF-539 CNS 98.7% | UACC-257 melanoma 99% | M14 melanoma 102%

C[N+](C)(C)CCOC(OCC[N+](C)(C)C)(c1ccccc1)c1ccccc1
inactive: NCI-H23 lung 99.8% | NCI-H226 lung 107% | NCI-H322M lung 129% | HOP-62 NSCLC 106% | NCI-H460 lung 106% | HOP-92 NSCLC 91% | NCI-H522 lung 93% | A549/ATCC NSCLC 100% | 786-0 renal 114% | COLO 205 colon 116% | K-562 leukemia 99% | MALME-3M melanoma 126% | MDA-MB-231 breast 108% | RXF 393 renal 122% | SF-295 CNS 117% | SF-539 CNS 96.6% | UACC-257 melanoma 103%

NC(N)=N/N=C/c1ccc(Br)cc1
active: 786-0 renal -38.3% | K-562 leukemia 4.4%
inactive: NCI-H23 lung 56.4% | NCI-H226 lung 72.1% | NCI-H322M lung 98.6% | HOP-62 NSCLC 10.2% | NCI-H460 lung 14.3% | HOP-92 NSCLC 49.3% | NCI-H522 lung 40% | A549/ATCC NSCLC 34.6% | DU-145 prostate 80% | MALME-3M melanoma 45% | MDA-MB-231 breast 38.1% | RXF 393 renal 70.8% | SF-268 CNS 62% | SF-295 CNS 48.3% | SF-539 CNS 62.2% | UACC-257 melanoma 58.6% | M14 melanoma 14.6%

COc1ccc(-c2nc3ncccn3c2/C=C/C(=O)c2cc(OC)c(OC)c(OC)c2)cc1
active: NCI-H23 lung -19.6% | NCI-H226 lung -24.4% | HOP-62 NSCLC -12.4% | NCI-H460 lung -79.4% | HOP-92 NSCLC -0.213% | NCI-H522 lung -44.6% | 786-0 renal -26% | DU-145 prostate 2.9% | K-562 leukemia 6.79% | RXF 393 renal -24.4% | SF-295 CNS -31.5% | SF-539 CNS -87.2%
inactive: NCI-H322M lung 16.1% | A549/ATCC NSCLC 10.2% | MALME-3M melanoma 61.8% | MDA-MB-231 breast 21.1% | SF-268 CNS 13.4% | UACC-257 melanoma 41.2%

Nc1ccc2c(S(=O)(=O)O)ccc(S(=O)(=O)O)c2c1
inactive: NCI-H23 lung 100% | NCI-H226 lung 101% | NCI-H322M lung 121% | HOP-62 NSCLC 92.3% | NCI-H460 lung 101% | HOP-92 NSCLC 89.1% | NCI-H522 lung 85% | A549/ATCC NSCLC 92.6% | 786-0 renal 97.8% | DU-145 prostate 115% | K-562 leukemia 90.6% | MALME-3M melanoma 109% | MDA-MB-231 breast 111% | RXF 393 renal 114% | SF-268 CNS 102% | SF-295 CNS 105% | SF-539 CNS 88.5% | UACC-257 melanoma 95.3%
